{"source": "PubChem BioAssay (Tox21)", "note": "Results filed as inconclusive are left out. A number with no mark means an inactive call. Unless noted, the call rests on the fitted dose curve; in most records, active means well fitted curve in the direction sought with a large enough effect in the repeat runs; inconclusive means weak or mixed curves; inactive means no such curve, though single readings can be large; an effect the other way counts as inactive or inconclusive. On the % scale 0 is the no-effect control and ±100 the full control effect."}
{"tested_on": "not listed separately", "experiment": "qHTS assay to identify small molecule antagonists of the constitutive androstane receptor (CAR) signaling pathway - cell viability counter screen (AID 1224837); further: nearly all actives have a fitted effect of over 45% in size", "conditions": "HepG2-CYP2B6-hCAR viability, CellTiter-Fluor, 23 h, co-treated with 50 nM CITCO; series mostly up to 92.4 µM; activity change, negative = cytotoxicity: at the top concentration", "in_short": "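CITCO at 50 nM final was added alongside compounds (15 concentrations) to double-stable hCAR/CYP2B6-2.2kb HepG2 cells. Following 23 hr at 37 C, cell viability was quantified by CellTiter-Fluor fluorescence intensity.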"}
{"smiles": "C[C@@H]1CN(c2c(F)c(N)c3c(=O)c(C(=O)O)cn(C4CC4)c3c2F)C[C@H](C)N1", "activity change, negative = cytotoxicity": "0.653% [at 19 µM]"}
{"smiles": "Oc1ccccc1F", "activity change, negative = cytotoxicity": "-3.7%"}
{"smiles": "C/C(=N\\O)[C@@H](C)NCC(C)(C)CN[C@H](C)/C(C)=N/O", "activity change, negative = cytotoxicity": "14.4% [at 42.5 µM]"}
{"smiles": "Cc1ncc(CO)c(CN)c1O", "activity change, negative = cytotoxicity": "0.0398% [at 42.5 µM]"}
{"smiles": "CCOc1ccc(OCC)c(Cl)c1", "activity change, negative = cytotoxicity": "-12.6%"}
{"smiles": "COC(=O)C(C)O", "note": "(stereo not given)", "activity change, negative = cytotoxicity": "1.07%"}
{"smiles": "CCOc1ccc(NS(=O)(=O)c2ccc(N)cc2)nn1", "activity change, negative = cytotoxicity": "3.23% [at 42.5 µM]"}
{"smiles": "CCC(=O)Nc1ccc(O)cc1", "activity change, negative = cytotoxicity": "9.67% [at 42.5 µM]"}
{"smiles": "O=CCCc1ccccc1", "activity change, negative = cytotoxicity": "9.09%"}
{"smiles": "C=CCCCCCCCCO", "activity change, negative = cytotoxicity": "5.16%"}
{"smiles": "CC/C=C\\CCOC(=O)C(C)C", "activity change, negative = cytotoxicity": "0.276%"}
{"target": "Nuclear receptor subfamily 1 group I member 3 (Homo sapiens) (UniProt Q14994)", "sequence (Q14994 whole entry, looked up)": "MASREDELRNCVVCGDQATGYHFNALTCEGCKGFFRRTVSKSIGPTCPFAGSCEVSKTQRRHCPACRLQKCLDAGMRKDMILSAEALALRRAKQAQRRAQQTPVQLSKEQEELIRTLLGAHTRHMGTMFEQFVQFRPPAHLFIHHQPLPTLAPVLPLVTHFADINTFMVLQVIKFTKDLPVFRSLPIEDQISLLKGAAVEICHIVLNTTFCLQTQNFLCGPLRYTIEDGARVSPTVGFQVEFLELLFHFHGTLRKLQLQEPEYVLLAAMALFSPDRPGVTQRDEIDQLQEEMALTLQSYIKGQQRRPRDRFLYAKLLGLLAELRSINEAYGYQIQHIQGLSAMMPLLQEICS", "experiment": "qHTS assay to identify small molecule antagonists of the constitutive androstane receptor (CAR) signaling pathway (AID 1224838); further: nearly all actives have a fitted effect of over 40% in size", "conditions": "HepG2-CYP2B6-hCAR luciferase, CITCO-stimulated, 24 h; series mostly up to 92.4 µM; activity, negative = inhibition: at the top concentration", "in_short": "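Inhibition of CITCO-driven (50 nM final) CYP2B6 reporter expression is measured in HepG2 cells stably carrying hCAR. Fifteen compound concentrations are applied for 24 h at 37 C, followed by luciferase luminescence.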"}
{"smiles": "COc1nc(C)nc(NC(=O)NS(=O)(=O)c2ccccc2OCCCl)n1", "activity, negative = inhibition": "17.8%"}
{"smiles": "Cc1ccsc1C(=CCCN1CCC[C@@H](C(=O)O)C1)c1sccc1C", "activity, negative = inhibition": "8.15% [at 42.5 µM]"}
{"smiles": "O=C(O)c1cccc(Cl)c1Cl", "activity, negative = inhibition": "-13.9%"}
{"smiles": "OCC(CBr)(CBr)CBr", "activity, negative = inhibition": "29.4%"}
{"smiles": "CCC(=O)c1ccc2c(c1)N(CCCN(C)C)c1ccccc1S2", "activity, negative = inhibition": "20.4% [at 42.5 µM]"}
{"smiles": "CC(C)(C)c1ccc(OC(=O)c2ccccc2O)cc1", "activity, negative = inhibition": "101%"}
{"smiles": "CN(C)C(=O)NC1(c2ccccc2)CCN(CCC[C@]2(c3ccc(Cl)c(Cl)c3)CCCN(C(=O)c3ccccc3)C2)CC1", "activity, negative = inhibition": "-20.2% [at 19 µM]"}
{"smiles": "CC(C)(C)C1CCCCC1=O", "note": "(stereo not given)", "activity, negative = inhibition": "-17.5%"}
{"smiles": "Cc1ncc(CO)c(CN)c1O", "activity, negative = inhibition": "23.4% [at 42.5 µM]"}
{"smiles": "CCOc1ccc(OCC)c(Cl)c1", "activity, negative = inhibition": "-4.1%"}
{"smiles": "CC1(O)CSC(C)(O)CS1", "note": "(stereo not given)", "activity, negative = inhibition": "-11.6%"}
{"smiles": "CCN(CC)CCOc1ccc(Cc2ccccc2)cc1", "activity, negative = inhibition": "34.2% [at 42.5 µM]"}
{"smiles": "CN1CCN(N)CC1", "activity, negative = inhibition": "14.5% [at 42.5 µM]"}
{"smiles": "O=S(=O)(O)C(F)(F)F", "activity, negative = inhibition": "4.52%"}
{"smiles": "CCCCCCn1c(=O)c2c(ncn2C)n(C)c1=O", "activity, negative = inhibition": "57.9% [at 42.5 µM]"}
{"smiles": "CC(CNC1CCCCC1)OC(=O)c1ccccc1", "note": "(stereo not given)", "activity, negative = inhibition": "-1.19% [at 42.5 µM]"}
{"smiles": "CCCc1c2oc(C(=O)O)cc(=O)c2cc2c(=O)cc(C(=O)O)n(CC)c12", "activity, negative = inhibition": "-0.751% [at 42.5 µM]"}
{"smiles": "CCCCCCCCCC#N", "activity, negative = inhibition": "-16.3%"}
{"smiles": "Clc1cccc(-c2cc(Cl)cc(Cl)c2)c1", "activity, negative = inhibition": "40.7%"}
{"smiles": "O=Cc1ccc(O)c(O)c1O", "activity, negative = inhibition": "11.8% [at 42.5 µM]"}
{"smiles": "FC(F)(F)C(Cl)(Cl)Cl", "activity, negative = inhibition": "-2.38%"}
{"smiles": "NC(=O)Cc1cccc(C(=O)c2ccccc2)c1N", "activity, negative = inhibition": "52.1% [at 42.5 µM]"}
{"smiles": "CN1CCN(C2=Nc3cc(F)ccc3Cc3ccccc32)CC1", "activity, negative = inhibition": "-3.12% [at 42.5 µM]"}
{"target": "Nuclear receptor subfamily 1 group I member 3 (Homo sapiens) (UniProt Q14994)", "experiment": "qHTS assay to identify small molecule agonists of the constitutive androstane receptor (CAR) signaling pathway (AID 1224839); further: nearly all actives have a fitted effect of over 15% in size", "conditions": "HepG2 hCAR CYP2B6-luciferase, agonist mode, 24 h; series mostly up to 92.4 µM; activation: at the top concentration", "in_short": "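Readout: firefly luciferase luminescence via ONE-Glo. System: HepG2 double-stable for hCAR and CYP2B6-2.2kb. Conditions: 15-point compound titration, PK11195 at 0.75 uM final, 24 h incubation.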"}
{"smiles": "COc1nc(C)nc(NC(=O)NS(=O)(=O)c2ccccc2OCCCl)n1", "activation": "0.218%"}
{"smiles": "Cc1ccsc1C(=CCCN1CCC[C@@H](C(=O)O)C1)c1sccc1C", "activation": "1.08% [at 42.5 µM]"}
{"smiles": "O=C(O)c1cccc(Cl)c1Cl", "activation": "-0.783%"}
{"smiles": "CC(C)(C)C1CCCCC1=O", "note": "(stereo not given)", "activation": "-2.66%"}
{"smiles": "Cc1ncc(CO)c(CN)c1O", "activation": "-2.44% [at 42.5 µM]"}
{"smiles": "CCOc1ccc(OCC)c(Cl)c1", "activation": "-0.466%"}
{"smiles": "CC1(O)CSC(C)(O)CS1", "note": "(stereo not given)", "activation": "3.03%"}
{"smiles": "CCN(CC)CCOc1ccc(Cc2ccccc2)cc1", "activation": "2.91% [at 42.5 µM]"}
{"smiles": "CN1CCN(N)CC1", "activation": "0.379% [at 42.5 µM]"}
{"smiles": "O=S(=O)(O)C(F)(F)F", "activation": "-5.55%"}
{"smiles": "CCCCCCn1c(=O)c2c(ncn2C)n(C)c1=O", "activation": "8.85% [at 42.5 µM]"}
{"smiles": "CCCc1c2oc(C(=O)O)cc(=O)c2cc2c(=O)cc(C(=O)O)n(CC)c12", "activation": "-1.38% [at 42.5 µM]"}
{"smiles": "CCCCCCCCCC#N", "activation": "-2.65%"}
{"smiles": "O=Cc1ccc(O)c(O)c1O", "activation": "0.045% [at 42.5 µM]"}
{"smiles": "CN1CCN(C2=Nc3cc(F)ccc3Cc3ccccc32)CC1", "activation": "9.93% [at 42.5 µM]"}
{"tested_on": "not listed separately", "experiment": "qHTS assay to identify small molecule antagonists of the estrogen related receptor signaling pathway with the pleiotropic PPARgamma coactivator (PGC) from Tox21 10K library - cell viability counter screen (AID 1224840; active means well fitted cell-killing curve with a large enough effect in the repeat runs, not every such curve was filed as active; further: nearly all actives have a fitted effect of over 40% in size)", "conditions": "PGC/ERR reporter cells viability, CellTiter-Fluor, 17.5 h; series mostly up to 92.4 µM; viability change, negative = cytotoxic: at the top concentration", "in_short": "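Readout: fluorescence intensity from CellTiter-Fluor after 30 min at 37 C/5% CO2. Preceded by 17.5 h treatment of PGC/ERR cells with DMSO-dissolved compounds, added 6 h post-seeding.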"}
{"smiles": "C[C@@H]1CN(c2c(F)c(N)c3c(=O)c(C(=O)O)cn(C4CC4)c3c2F)C[C@H](C)N1", "viability change, negative = cytotoxic": "-4.64% [at 19 µM]"}
{"smiles": "COc1nc(C)nc(NC(=O)NS(=O)(=O)c2ccccc2OCCCl)n1", "viability change, negative = cytotoxic": "7.09%"}
{"smiles": "Cc1ccsc1C(=CCCN1CCC[C@@H](C(=O)O)C1)c1sccc1C", "viability change, negative = cytotoxic": "-0.0421% [at 42.5 µM]"}
{"smiles": "C=CCCC=C", "viability change, negative = cytotoxic": "2.77%"}
{"smiles": "CN1C(=O)CC(c2ccccc2)C1=O", "note": "(stereo not given)", "viability change, negative = cytotoxic": "1.51% [at 42.5 µM]"}
{"smiles": "O=C(O)c1cccc(Cl)c1Cl", "viability change, negative = cytotoxic": "6.78%"}
{"smiles": "OCC(CBr)(CBr)CBr", "viability change, negative = cytotoxic": "6.01%"}
{"smiles": "CC(C)(C)c1ccc(OC(=O)c2ccccc2O)cc1", "viability change, negative = cytotoxic": "1.26%"}
{"smiles": "Oc1ccccc1F", "viability change, negative = cytotoxic": "6.37%"}
{"smiles": "CC(C)(C)C1CCCCC1=O", "note": "(stereo not given)", "viability change, negative = cytotoxic": "8.15%"}
{"smiles": "C/C(=N\\O)[C@@H](C)NCC(C)(C)CN[C@H](C)/C(C)=N/O", "viability change, negative = cytotoxic": "-6.17% [at 42.5 µM]"}
{"smiles": "Cc1ncc(CO)c(CN)c1O", "viability change, negative = cytotoxic": "8.77% [at 42.5 µM]"}
{"smiles": "CCOc1ccc(OCC)c(Cl)c1", "viability change, negative = cytotoxic": "11.9%"}
{"smiles": "CC1(O)CSC(C)(O)CS1", "note": "(stereo not given)", "viability change, negative = cytotoxic": "7.4%"}
{"smiles": "CCN(CC)CCOc1ccc(Cc2ccccc2)cc1", "viability change, negative = cytotoxic": "-8.22% [at 42.5 µM]"}
{"smiles": "CN1CCN(N)CC1", "viability change, negative = cytotoxic": "11.7% [at 42.5 µM]"}
{"smiles": "O=S(=O)(O)C(F)(F)F", "viability change, negative = cytotoxic": "-1.47%"}
{"smiles": "COC(=O)C(C)O", "note": "(stereo not given)", "viability change, negative = cytotoxic": "9.84%"}
{"smiles": "CCOc1ccc(NS(=O)(=O)c2ccc(N)cc2)nn1", "viability change, negative = cytotoxic": "14.9% [at 42.5 µM]"}
{"smiles": "Cc1ccc(C(C)C)cc1O", "viability change, negative = cytotoxic": "4.11%"}
{"smiles": "CCCCCCn1c(=O)c2c(ncn2C)n(C)c1=O", "viability change, negative = cytotoxic": "-4.96% [at 42.5 µM]"}
{"smiles": "CCC(=O)Nc1ccc(O)cc1", "viability change, negative = cytotoxic": "2.4% [at 42.5 µM]"}
{"smiles": "CC(CNC1CCCCC1)OC(=O)c1ccccc1", "note": "(stereo not given)", "viability change, negative = cytotoxic": "10.6% [at 42.5 µM]"}
{"smiles": "CN1CCN(c2c(F)cc3c(=O)c(C(=O)O)cn(CCF)c3c2F)CC1", "viability change, negative = cytotoxic": "9.32% [at 42.5 µM]"}
{"smiles": "O=CCCc1ccccc1", "viability change, negative = cytotoxic": "-5.55%"}
{"smiles": "CCCc1c2oc(C(=O)O)cc(=O)c2cc2c(=O)cc(C(=O)O)n(CC)c12", "viability change, negative = cytotoxic": "5.61% [at 42.5 µM]"}
{"smiles": "C=CCCCCCCCCO", "viability change, negative = cytotoxic": "4.55%"}
{"smiles": "CCCCCCCCCC#N", "viability change, negative = cytotoxic": "2.39%"}
{"smiles": "Clc1cccc(-c2cc(Cl)cc(Cl)c2)c1", "viability change, negative = cytotoxic": "0.572%"}
{"smiles": "CCCCNc1cc(C(=O)O)cc(S(N)(=O)=O)c1Oc1ccccc1", "viability change, negative = cytotoxic": "4.2% [at 42.5 µM]"}
{"smiles": "O=Cc1ccc(O)c(O)c1O", "viability change, negative = cytotoxic": "-4.48% [at 42.5 µM]"}
{"smiles": "CC/C=C\\CCOC(=O)C(C)C", "viability change, negative = cytotoxic": "7.94%"}
{"smiles": "FC(F)(F)C(Cl)(Cl)Cl", "viability change, negative = cytotoxic": "-4.38%"}
{"smiles": "NC(=O)Cc1cccc(C(=O)c2ccccc2)c1N", "viability change, negative = cytotoxic": "-0.0428% [at 42.5 µM]"}
{"smiles": "O=C1CCCCC1C1CCCCC1", "note": "(stereo not given)", "viability change, negative = cytotoxic": "5.82%"}
{"smiles": "CN1CCN(C2=Nc3cc(F)ccc3Cc3ccccc32)CC1", "viability change, negative = cytotoxic": "-8.9% [at 42.5 µM]"}
